Bioassay records (PubChem)
In the library only some 10% were active in any assay of this set; here they are far more common.
JMJD2A Tudor: qHTS Assay for Inhibitors of JMJD2A-Tudor Domain | Lysine-specific demethylase 4A (Homo sapiens), O75164 | AlphaScreen JMJD2A-Tudor / H3K4me3 peptide binding | Potency, µM (highest dose often 114 µM), for the others: at the top dose activity change, negative = inhibition, hits mostly inhibitors | 4.4% of 390,000 active | AID 504339, 2011; also: potency is read from the fitted curve at half-maximal effect; % is scaled to controls: 0 for no effect and ±100 for the full control effect; nearly all actives have a fitted effect of over 50% in size
G9a inh: qHTS Assay for Inhibitors of Histone Lysine Methyltransferase G9a; Histone-lysine N-methyltransferase EHMT2 (Homo sapiens), Q96KQ7; G9a H3K9 monomethylation, AlphaScreen, 2 h; Potency, µM (titrated, usually from 102 µM), for the others: at the highest dose activity, negative = inhibition, most hits filed as inhibitors; 8.8% of 350,000 active; AID 504332, 2011; also: potency is read from the fitted curve at half-maximal effect; % is scaled to controls: 0 for no effect and ±100 for the full control effect; nearly all actives have a fitted effect of over 75% in size
Target sequence (Q96KQ7 913-1193 limits assumed): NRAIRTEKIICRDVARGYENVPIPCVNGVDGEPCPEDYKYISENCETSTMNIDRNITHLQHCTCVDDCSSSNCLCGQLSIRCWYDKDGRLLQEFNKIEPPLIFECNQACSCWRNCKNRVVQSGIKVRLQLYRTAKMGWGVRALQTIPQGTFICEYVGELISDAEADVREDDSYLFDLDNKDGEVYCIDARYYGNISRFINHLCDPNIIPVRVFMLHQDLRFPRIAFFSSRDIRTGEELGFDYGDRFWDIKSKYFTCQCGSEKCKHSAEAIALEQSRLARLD
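G9a (20 nM) was preincubated 15 min with compound, then reacted 2 h at room temperature with 500 nM biotin-H3K9 peptide and 20 µM SAM. Monomethyl-H3K9 detected by AlphaScreen using anti-H3K9me1 antibody.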
HP1b chromo inh: HTS for Inhibitors of HP1-beta Chromodomain Interactions with Methylated Histone Tails; AID 540317, 2011; AlphaScreen HP1-beta / biotin-H3K9me3 peptide binding; 0.56% of 390,000 active; Potency, µM (top dose mostly 114 µM), inactives show top-dose activity change, negative = inhibition, actives largely listed as inhibitors; also: potency is read from the fitted curve at half-maximal effect; nearly all actives have a fitted effect of over 70% in size
Target sequence (P83916 whole entry, looked up): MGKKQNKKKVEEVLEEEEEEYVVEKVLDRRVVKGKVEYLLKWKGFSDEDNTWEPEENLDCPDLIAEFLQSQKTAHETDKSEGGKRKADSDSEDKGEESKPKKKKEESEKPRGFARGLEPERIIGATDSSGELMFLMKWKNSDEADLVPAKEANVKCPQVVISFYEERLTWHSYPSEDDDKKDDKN
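AlphaScreen: HP1-beta (50 nM) preformed 30 min with biotin-H3(1-18)K9me3 peptide (50 nM) in PBS pH 7.4, 0.01% Tween-20. Compound added for 30 min at RT, then streptavidin donor/nickel chelate acceptor beads (10 ug/mL) for 30 min.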
Six1-Eya2 inh: qHTS Assay for Inhibitors of the Six1/Eya2 Interaction; AlphaScreen GST-Six1/His-Eya2 binding, biochemical; stronger effect = lower value; AID 651725, 2012; 0.56% of 360,000 active; Homeobox protein SIX1 (Homo sapiens) + Protein phosphatase EYA2 (Homo sapiens), …; activity change, % (no concentration beside the values); in the data active = activity change below about -65%; inconclusive = mostly about -30% to -63%; also: % is scaled to controls: 0 for no effect and ±100 for the full control effect
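GST-Six1 + His-Eya2 (5X stock: 250/500 nM); Tris pH 8.0, 300 mM NaCl, 0.05% BSA, 0.02% Tween 20; GSH donor/Ni acceptor beads; 1 h 37 °C dark; AlphaScreen readout.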
BAZ2B inh: qHTS Assay for Inhibitors of BAZ2B. Bromodomain adjacent to zinc finger domain protein 2B (Homo sapiens), Q9UIF8. AlphaScreen BAZ2B-H3K14Ac peptide displacement. Potency, µM (top dose mostly 114 µM), without a hit: at the highest dose activity change, negative = inhibition, usual class: inhibitors. 4.4% of 360,000 active; also: potency is read from the fitted curve at half-maximal effect; % is scaled to controls: 0 for no effect and ±100 for the full control effect; nearly all actives have a fitted effect of over 60% in size
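Complex of BAZ2B and biotin-H3K14Ac (50 nM apiece) forms over 30 min at RT, then faces library compounds up to 110 uM for another 30 min; AlphaScreen beads added, 20 min dark incubation, luminescence read.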
CtBP-E1A blk: qHTS Assay for Inhibitors of the CtBP/E1A Interaction. AlphaScreen GST-E1A/His-CtBP binding, 1536-well; stronger effect = lower value. AID 651724, 2012. CtBP / adenovirus E1A interaction (AlphaScreen). 0.49% of 340,000 active. activity change, % (test concentration not listed); in the data active = activity change below about -65%; inconclusive = mostly about -30% to -63%; also: % is scaled to controls: 0 for no effect and ±100 for the full control effect
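Steps: dispense buffer (Tris pH 8.0, NaCl 300 mM, TCEP 1 mM, BSA, Tween 20); add 5X protein mix (GST-E1A, His-CtBP, 125 nM each); pin 23 nL compound; 2 h at 37 °C, dark; add 5X beads (50 ug/mL); 1 h; read.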
Active calls of the source: *; i = inactive; ? = inconclusive; · = no result given; [ ] = remark or other dose. Unless noted, calls follow the shape of the dose curve; as a rule, active = well fitted inhibition curve with a large enough effect; inconclusive = small, poorly fitted or top-dose-only effect; inactive = no such curve, though single readings can be large or run the other way.

SMILES	JMJD2A Tudor	G9a inh	HP1b chromo inh	Six1-Eya2 inh	BAZ2B inh	CtBP-E1A blk
Cc1ccc(C(=O)NNCC(=O)Nc2ccc(Cl)cc2F)cc1	-13%	·	33%	8	·	·
CSc1cccc(NC(=O)/C=C/c2ccco2)c1	-30%	28µM*	-17%	-17	?	-6
CC(C)C[C@@H](CNCC(=O)[C@H](C)NC(=O)c1[nH]cnc1C(=O)N[C@H](CN)CC(C)C)NC(=O)c1nc[nH]c1C(=O)N[C@@H](C)C(=O)O	56µM*	·	33%	-8	·	-8
CC(C)=CCN1CCN(Cc2ccc(Sc3nncn3C)o2)CC1CCO (stereo unspecified)	-12%	?	8%	5	1%	5
O=C(Nc1ccc2c(c1)ncn2C1CCCCC1)c1ccco1	-6%[57.1 µM]	32µM*	45%	1	-8%	5
Cc1ccc(-c2c(C(=O)O)c(C(=O)O)c3n2CCC3)cc1	?	?	27%	-7	-26%	·
COc1ccc2c(ccc[n+]2CC(=O)c2ccccc2)c1	8%	-5%	41%	2	-26%	9
COc1cc(/C=N/NC(=O)c2cccc([N+](=O)[O-])c2)cc(OC)c1O	-7%	?	38%	-2	2%	·
Fc1ccc(OCCOCCN2CCCC2)cc1	6.3µM*	·	?	10	·	4
O=c1[nH]n(CCO)c(=O)c2cccnc12	56µM*	?	-14%	3	?	1
O=C(C1COc2ccccc2O1)N1CCc2ccccc21 (stereo unspecified)	79µM*	50µM*	?	0	45µM*	6
CCCN1C(=O)C(NC(C)=O)c2ccccc21 (stereo unspecified)	-12%	40µM*	14%	5	-24%	-19
CC(C)(c1ccccc1)c1ccc(OCC2CO2)cc1 (stereo unspecified)	190%	258%	135%	17	111%	37
Cc1occc1-c1n[nH]c(=S)n1C	-7%[11.4 µM]	35µM*	?	-1	-13%	·
COc1ccc(S(=O)(=O)NCc2cccn2Cc2cc(C)ccc2C)cc1OC	-33%	-1%[12.7 µM]	-12%	·	?	·
CCc1ccc(/C=N/n2c(COc3ccccc3)n[nH]c2=S)cc1	?	20µM*	-6%	-1	-26%	-3
CSc1ccccc1OCc1cc(C(=O)N(C)Cc2nonc2C)no1	-5%	14%	23%	13	-1%	5
Cc1cc(C)c2nc(NNC(=O)c3ccc(S(=O)(=O)N4CCc5ccccc5C4)cc3)sc2c1	?	40µM*	-4%	-1	?	-18
Cc1ccc(N(C(=O)Cn2nnc(-c3ccccc3)n2)C(C(=O)NC2CCCCC2)c2ccccn2)cc1C (stereo unspecified)	-35%	14%[59 µM]	6%	4	7%	-5
CC/C(C)=N\N=C\c1c(O)n(CC)c2cc(C3=NNC(=O)CC3)ccc12	-34%	8.9µM*	17%	-16	-25%	-8
COC(=O)c1ccc(COc2ccccc2/C=N/Nc2cccc(C(=O)O)c2)cc1	-10%	25µM*	33%	-12	-37%	0
Cc1nn(-c2ccccc2)c(N)c1C(O)(C(F)(F)F)C(F)(F)F	-9%	5%	22%	12	-2%	9
NS(=O)(=O)c1ccc(N/N=C/C=C/c2ccccc2[N+](=O)[O-])cc1	?	32µM*	?	?	?	-20
COc1ccc(S(=O)(=O)N2CCN(Cc3c[nH]c4ccccc34)CC2)cc1	-33%	-17%	3%	-10	-37%	-7
O=C(C1CCC1)N1CCc2cc(S(=O)(=O)NCc3ccc(F)cc3)ccc21	-16%	10%[59 µM]	6%	·	·	·
SMILES	JMJD2A Tudor	G9a inh	HP1b chromo inh	Six1-Eya2 inh	BAZ2B inh	CtBP-E1A blk
COc1ccc(-n2cnc3cc(C(=O)NCCC4=CCCCC4)ccc32)cc1	-21%	-40%[59 µM]	34%	·	-10%	·
CCCOc1ccc(C2C(=O)N(C3CCCCCC3)CC(=O)N2CCC2=CCCCC2)cc1OC (stereo unspecified)	-17%	-18%[59 µM]	32%	·	-2%	·
Cc1c(O)c(CN2CCCCC2)cc2c3c(c(=O)oc12)CCC3	-10%	3%[12.7 µM]	26%	-3	3%	-2
COC(=O)c1cc(=O)n(CCc2ccccc2)c(=Nc2ccc(F)cc2)s1	?	7.1µM*	-8%	-8	-38%	-11
Cc1ccccc1-c1nc2ccccc2c(=O)n1/N=C/c1ccc([N+](=O)[O-])cc1	-16%	·	16%	-1	·	-2
Cc1ccc(NC(=O)CSc2nncn2C)c(C)c1	-9%	4%[59 µM]	28%	·	2%	·
COc1ccc(S(=O)(=O)NCCSCc2ccccc2C)cc1Br	-17%	·	46%	-3	9%	-3
N#C/C(=C\c1ccc(-c2ccc([N+](=O)[O-])cc2Br)o1)C(=O)N1CCN(c2ccccc2)CC1	?	4µM*	-16%	-19	?	-30
CC(=O)OCC(=O)C1(O)CCC2C3CCC4=CC(=O)CCC4(C)C3C(O)CC21C (stereo unspecified)	0%	·	31%	-2	·	0
COC(=O)c1sc2cccc(F)c2c1S(=O)(=O)N1CCN(c2cccc(OC)c2)CC1	-27%	0%[59 µM]	16%	·	-29%	·
CCN(C(=O)COC(=O)c1ccccc1NCCO)C1CCS(=O)(=O)C1 (stereo unspecified)	-12%	-36%	17%	5	-4%	2
S=c1[nH]ncn1NCc1cccc(Br)c1	16µM*	·	18%	4	·	4
COc1cc(C(=O)NCCOc2cc(C)cc(C)c2)cc(OC)c1OC	-7%	15%	25%	2	-9%	12
O=C(/C=C/c1cccc([N+](=O)[O-])c1)NC(=S)Nc1ccccc1C(=O)O	·	45µM*	·	·	-23%	·
N#Cc1c(-c2ccc(F)cc2)cc(-c2ccccc2)nc1SCC(=O)NCC(=O)O	79µM*	·	?	0	50µM*	·
